Data reported in ChEMBL document CHEMBL1961873, “Compounds: GSK PKIS; Assays: Nanosyn kinase panel” (2012).

How the values were obtained:
[1] = molecular target: Mitogen-activated protein kinase kinase kinase kinase 4 (Homo sapiens) (UniProt O95819); conditions: at 1 µM;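 further: reported figure is an averaged inhibition value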
[2] = molecular target: Dual specificity mitogen-activated protein kinase kinase 1 (Homo sapiens) (UniProt Q02750); conditions: at 0.1 µM
[3] = molecular target: Dual specificity mitogen-activated protein kinase kinase 1 (Homo sapiens) (UniProt Q02750); conditions: at 1 µM
[4] = molecular target: Misshapen-like kinase 1 (Homo sapiens) (UniProt Q8N4C8); conditions: at 0.1 µM
[5] = molecular target: Misshapen-like kinase 1 (Homo sapiens) (UniProt Q8N4C8); conditions: at 1 µM
[6] = molecular target: T1, Serine/threonine-protein kinase 4 (Homo sapiens) (UniProt Q13043); conditions: at 0.1 µM
T1 sequence (whole entry): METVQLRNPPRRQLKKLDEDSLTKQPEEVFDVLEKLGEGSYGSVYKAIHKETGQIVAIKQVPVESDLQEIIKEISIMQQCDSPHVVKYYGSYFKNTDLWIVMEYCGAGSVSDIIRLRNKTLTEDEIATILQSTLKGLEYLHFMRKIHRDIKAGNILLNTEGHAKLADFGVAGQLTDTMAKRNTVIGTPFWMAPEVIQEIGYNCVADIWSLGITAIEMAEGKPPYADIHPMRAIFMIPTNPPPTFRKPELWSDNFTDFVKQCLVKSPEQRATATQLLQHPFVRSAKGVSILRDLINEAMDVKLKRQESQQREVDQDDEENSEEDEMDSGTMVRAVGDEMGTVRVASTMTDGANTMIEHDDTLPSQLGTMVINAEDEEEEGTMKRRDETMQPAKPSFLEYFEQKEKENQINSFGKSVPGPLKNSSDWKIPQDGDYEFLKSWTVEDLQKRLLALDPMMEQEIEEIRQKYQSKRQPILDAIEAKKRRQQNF

[7] = molecular target: T1, Serine/threonine-protein kinase 4 (Homo sapiens); conditions: at 1 µM
[8] = molecular target: T2, Serine/threonine-protein kinase 3 (Homo sapiens) (UniProt Q13188); conditions: at 0.1 µM
T2 sequence (whole entry): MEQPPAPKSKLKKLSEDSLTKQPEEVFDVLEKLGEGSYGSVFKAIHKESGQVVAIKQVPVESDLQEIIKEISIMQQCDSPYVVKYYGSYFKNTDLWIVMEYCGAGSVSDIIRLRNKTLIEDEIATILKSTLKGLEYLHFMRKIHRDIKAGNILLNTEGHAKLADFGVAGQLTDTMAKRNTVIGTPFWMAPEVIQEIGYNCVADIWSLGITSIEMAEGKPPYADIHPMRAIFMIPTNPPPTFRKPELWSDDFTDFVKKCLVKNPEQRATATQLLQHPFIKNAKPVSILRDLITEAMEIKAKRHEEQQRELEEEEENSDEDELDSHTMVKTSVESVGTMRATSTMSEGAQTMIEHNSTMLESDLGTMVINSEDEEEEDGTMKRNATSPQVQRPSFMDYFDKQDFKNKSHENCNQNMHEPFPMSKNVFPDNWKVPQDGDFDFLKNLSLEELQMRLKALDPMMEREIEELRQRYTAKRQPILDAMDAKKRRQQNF

[9] = molecular target: T2, Serine/threonine-protein kinase 3 (Homo sapiens); conditions: at 1 µM
[10] = molecular target: Serine/threonine-protein kinase 26 (Homo sapiens) (UniProt Q9P289); conditions: at 0.1 µM
[11] = molecular target: Serine/threonine-protein kinase 26 (Homo sapiens) (UniProt Q9P289); conditions: at 1 µM
[12] = molecular target: Serine/threonine-protein kinase PAK 1 (Homo sapiens) (UniProt Q13153); conditions: at 0.1 µM
[13] = molecular target: Serine/threonine-protein kinase PAK 1 (Homo sapiens) (UniProt Q13153); conditions: at 1 µM
[14] = molecular target: Serine/threonine-protein kinase PAK 2 (Homo sapiens) (UniProt Q13177); conditions: at 0.1 µM
[15] = molecular target: Serine/threonine-protein kinase PAK 2 (Homo sapiens) (UniProt Q13177); conditions: at 1 µM
[16] = molecular target: Serine/threonine-protein kinase PAK 3 (Homo sapiens) (UniProt O75914); conditions: at 0.1 µM
[17] = molecular target: Serine/threonine-protein kinase PAK 3 (Homo sapiens) (UniProt O75914); conditions: at 1 µM
[18] = molecular target: Serine/threonine-protein kinase PAK 5 (Homo sapiens) (UniProt Q9P286); conditions: at 0.1 µM
[19] = molecular target: Serine/threonine-protein kinase PAK 5 (Homo sapiens) (UniProt Q9P286); conditions: at 1 µM
[20] = molecular target: Serine/threonine-protein kinase PAK 6 (Homo sapiens) (UniProt Q9NQU5); conditions: at 0.1 µM;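 further: mean PAK6 inhibition reported from the GSK PKIS screen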
Serine/threonine-protein kinase PAK 6 (Homo sapiens), sequence (Q9NQU5 whole entry, looked up): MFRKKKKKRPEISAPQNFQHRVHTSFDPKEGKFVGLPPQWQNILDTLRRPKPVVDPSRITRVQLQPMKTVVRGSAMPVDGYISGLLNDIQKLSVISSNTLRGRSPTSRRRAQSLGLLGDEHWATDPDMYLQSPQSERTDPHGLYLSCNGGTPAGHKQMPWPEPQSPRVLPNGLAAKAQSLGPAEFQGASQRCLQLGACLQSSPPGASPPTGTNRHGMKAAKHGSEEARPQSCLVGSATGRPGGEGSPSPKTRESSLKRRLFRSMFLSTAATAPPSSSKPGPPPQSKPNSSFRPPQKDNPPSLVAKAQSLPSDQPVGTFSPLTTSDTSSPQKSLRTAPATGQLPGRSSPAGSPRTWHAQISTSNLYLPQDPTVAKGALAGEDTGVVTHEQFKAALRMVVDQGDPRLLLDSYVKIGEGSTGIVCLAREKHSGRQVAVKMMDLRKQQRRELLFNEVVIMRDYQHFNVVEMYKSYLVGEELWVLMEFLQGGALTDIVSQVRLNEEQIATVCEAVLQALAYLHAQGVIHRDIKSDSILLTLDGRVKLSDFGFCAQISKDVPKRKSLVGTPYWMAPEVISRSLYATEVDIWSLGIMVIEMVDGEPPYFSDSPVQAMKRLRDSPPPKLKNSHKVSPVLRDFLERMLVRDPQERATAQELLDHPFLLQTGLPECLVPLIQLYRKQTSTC

Serine/threonine-protein kinase PAK 1 (Homo sapiens), sequence (Q13153 whole entry): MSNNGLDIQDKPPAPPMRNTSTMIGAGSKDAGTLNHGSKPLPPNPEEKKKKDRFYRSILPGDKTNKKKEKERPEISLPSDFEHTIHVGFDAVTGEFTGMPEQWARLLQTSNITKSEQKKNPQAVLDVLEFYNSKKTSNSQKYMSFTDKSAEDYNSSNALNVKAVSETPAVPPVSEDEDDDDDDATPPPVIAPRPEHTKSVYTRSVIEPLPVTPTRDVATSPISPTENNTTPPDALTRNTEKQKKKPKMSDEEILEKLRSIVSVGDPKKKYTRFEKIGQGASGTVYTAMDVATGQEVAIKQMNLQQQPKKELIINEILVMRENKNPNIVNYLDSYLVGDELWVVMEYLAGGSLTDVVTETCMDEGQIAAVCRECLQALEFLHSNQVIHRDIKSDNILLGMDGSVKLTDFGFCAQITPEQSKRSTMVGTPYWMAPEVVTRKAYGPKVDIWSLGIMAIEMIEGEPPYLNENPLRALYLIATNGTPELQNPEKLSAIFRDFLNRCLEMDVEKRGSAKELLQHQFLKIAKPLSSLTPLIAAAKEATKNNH
Serine/threonine-protein kinase PAK 5 (Homo sapiens), sequence (Q9P286 whole entry, looked up): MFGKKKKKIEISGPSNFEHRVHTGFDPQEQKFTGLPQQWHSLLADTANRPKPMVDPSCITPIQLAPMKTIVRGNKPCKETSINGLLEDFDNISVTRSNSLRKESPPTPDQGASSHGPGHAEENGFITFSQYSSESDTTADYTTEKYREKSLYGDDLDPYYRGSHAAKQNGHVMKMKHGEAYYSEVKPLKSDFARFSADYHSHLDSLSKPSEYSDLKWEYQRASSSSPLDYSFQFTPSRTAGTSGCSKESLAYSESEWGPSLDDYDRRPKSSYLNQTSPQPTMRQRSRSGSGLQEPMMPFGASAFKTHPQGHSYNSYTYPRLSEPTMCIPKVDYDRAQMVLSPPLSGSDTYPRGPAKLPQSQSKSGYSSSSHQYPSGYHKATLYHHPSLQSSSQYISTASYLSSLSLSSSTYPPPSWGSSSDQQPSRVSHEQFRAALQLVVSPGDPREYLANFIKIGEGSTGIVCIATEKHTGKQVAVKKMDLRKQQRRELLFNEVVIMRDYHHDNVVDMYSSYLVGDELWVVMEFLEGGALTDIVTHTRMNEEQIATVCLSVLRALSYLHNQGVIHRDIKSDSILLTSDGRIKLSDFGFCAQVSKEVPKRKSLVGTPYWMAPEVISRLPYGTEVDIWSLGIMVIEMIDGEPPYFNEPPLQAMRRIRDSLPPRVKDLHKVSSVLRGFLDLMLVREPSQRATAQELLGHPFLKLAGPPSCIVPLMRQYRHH
Mitogen-activated protein kinase kinase kinase kinase 4 (Homo sapiens), sequence (O95819 2-1239 limits assumed): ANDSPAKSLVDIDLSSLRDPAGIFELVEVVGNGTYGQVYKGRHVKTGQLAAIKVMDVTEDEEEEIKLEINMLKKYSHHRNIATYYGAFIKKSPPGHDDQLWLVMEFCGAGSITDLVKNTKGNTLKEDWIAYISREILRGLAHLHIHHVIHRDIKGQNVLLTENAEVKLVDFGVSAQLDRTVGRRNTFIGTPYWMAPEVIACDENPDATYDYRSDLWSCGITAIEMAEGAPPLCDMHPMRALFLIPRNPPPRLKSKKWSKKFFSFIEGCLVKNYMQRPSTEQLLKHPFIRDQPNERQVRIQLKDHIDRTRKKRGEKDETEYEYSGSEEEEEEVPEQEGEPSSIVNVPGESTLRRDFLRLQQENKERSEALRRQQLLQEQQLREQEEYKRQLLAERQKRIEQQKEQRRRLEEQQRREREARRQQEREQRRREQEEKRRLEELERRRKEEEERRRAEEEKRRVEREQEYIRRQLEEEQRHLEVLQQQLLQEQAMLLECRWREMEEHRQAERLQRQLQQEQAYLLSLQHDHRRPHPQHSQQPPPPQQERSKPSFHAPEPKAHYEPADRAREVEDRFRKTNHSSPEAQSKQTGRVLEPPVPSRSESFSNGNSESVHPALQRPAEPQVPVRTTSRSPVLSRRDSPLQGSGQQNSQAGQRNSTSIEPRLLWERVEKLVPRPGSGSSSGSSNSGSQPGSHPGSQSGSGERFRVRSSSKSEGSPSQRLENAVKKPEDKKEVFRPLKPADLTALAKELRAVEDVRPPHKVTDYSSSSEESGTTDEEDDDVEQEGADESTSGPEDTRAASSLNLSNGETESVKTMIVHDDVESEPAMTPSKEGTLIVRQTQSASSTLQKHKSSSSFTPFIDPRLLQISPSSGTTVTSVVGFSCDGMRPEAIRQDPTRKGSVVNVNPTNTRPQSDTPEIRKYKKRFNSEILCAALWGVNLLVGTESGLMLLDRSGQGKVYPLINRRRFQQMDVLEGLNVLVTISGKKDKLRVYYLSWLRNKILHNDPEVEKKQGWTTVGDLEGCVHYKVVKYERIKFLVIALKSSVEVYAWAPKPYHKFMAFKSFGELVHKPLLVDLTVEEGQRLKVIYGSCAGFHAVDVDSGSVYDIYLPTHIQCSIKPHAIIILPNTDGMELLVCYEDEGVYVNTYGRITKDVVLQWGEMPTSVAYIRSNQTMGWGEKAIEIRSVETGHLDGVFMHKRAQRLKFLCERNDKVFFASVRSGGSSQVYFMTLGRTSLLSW
Serine/threonine-protein kinase 26 (Homo sapiens), sequence (Q9P289 2-416 limits assumed): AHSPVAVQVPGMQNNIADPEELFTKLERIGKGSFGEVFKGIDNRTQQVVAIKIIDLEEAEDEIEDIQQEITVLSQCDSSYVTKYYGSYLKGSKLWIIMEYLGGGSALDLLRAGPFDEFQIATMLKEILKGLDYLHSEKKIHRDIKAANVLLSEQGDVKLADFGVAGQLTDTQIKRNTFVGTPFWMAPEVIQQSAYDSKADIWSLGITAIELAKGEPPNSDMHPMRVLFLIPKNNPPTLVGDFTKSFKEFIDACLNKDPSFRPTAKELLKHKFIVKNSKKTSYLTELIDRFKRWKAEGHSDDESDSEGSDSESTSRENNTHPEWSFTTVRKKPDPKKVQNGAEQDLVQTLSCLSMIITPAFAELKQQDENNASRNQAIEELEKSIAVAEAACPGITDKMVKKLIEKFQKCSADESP
Serine/threonine-protein kinase PAK 2 (Homo sapiens), sequence (Q13177 whole entry): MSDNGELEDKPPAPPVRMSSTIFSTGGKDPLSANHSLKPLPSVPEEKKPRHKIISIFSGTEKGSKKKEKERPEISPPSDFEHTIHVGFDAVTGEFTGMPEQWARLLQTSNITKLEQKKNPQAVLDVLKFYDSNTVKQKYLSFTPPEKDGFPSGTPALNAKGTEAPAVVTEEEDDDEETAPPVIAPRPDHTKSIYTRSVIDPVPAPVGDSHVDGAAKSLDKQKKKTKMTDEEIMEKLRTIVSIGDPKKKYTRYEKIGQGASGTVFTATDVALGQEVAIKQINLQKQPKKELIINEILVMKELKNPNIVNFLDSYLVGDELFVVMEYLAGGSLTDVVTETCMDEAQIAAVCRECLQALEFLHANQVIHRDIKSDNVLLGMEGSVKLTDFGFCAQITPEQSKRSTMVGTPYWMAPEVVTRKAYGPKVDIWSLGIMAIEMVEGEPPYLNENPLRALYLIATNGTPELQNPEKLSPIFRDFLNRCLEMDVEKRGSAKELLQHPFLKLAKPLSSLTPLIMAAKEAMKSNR
Dual specificity mitogen-activated protein kinase kinase 1 (Homo sapiens), sequence (Q02750 whole entry): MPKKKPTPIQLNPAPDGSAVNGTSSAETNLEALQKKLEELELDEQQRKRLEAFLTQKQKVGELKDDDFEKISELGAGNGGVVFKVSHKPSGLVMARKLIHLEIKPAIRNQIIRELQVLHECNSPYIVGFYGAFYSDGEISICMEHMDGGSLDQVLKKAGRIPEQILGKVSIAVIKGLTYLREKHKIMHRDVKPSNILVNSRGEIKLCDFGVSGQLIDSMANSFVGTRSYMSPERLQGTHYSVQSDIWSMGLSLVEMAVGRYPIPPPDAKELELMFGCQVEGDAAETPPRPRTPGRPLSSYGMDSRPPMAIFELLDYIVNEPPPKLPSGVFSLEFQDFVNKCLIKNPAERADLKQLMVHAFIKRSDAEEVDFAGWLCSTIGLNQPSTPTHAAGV

Row | SMILES | inhibition [1] [%] | inhibition [2] [%] | inhibition [3] [%] | inhibition [4] [%] | inhibition [5] [%] | inhibition [6] [%] | inhibition [7] [%] | inhibition [8] [%] | inhibition [9] [%] | inhibition [10] [%] | inhibition [11] [%] | inhibition [12] [%] | inhibition [13] [%] | inhibition [14] [%] | inhibition [15] [%] | inhibition [16] [%] | inhibition [17] [%] | inhibition [18] [%] | inhibition [19] [%] | inhibition [20] [%]
1 | CCS(=O)(=O)c1ccc(OC)c(Nc2nccc(N(C)c3ccc4c(C)n[nH]c4c3)n2)c1 | 15.6 | 4.63 | 5.1 | 3.64 | 11.7 | 4.2 | 5.13 | 4.58 | 5.24 | -2.14 | 0.16 | 3.86 | 6.28 | 1.58 | 1.86 | 5.97 | 5.09 | 1.92 | 0.85 | –
2 | Cc1ccc(C(=O)NC2CC2)cc1-c1ccc2[nH]ncc2c1 | -0.85 | -3.43 | -3.98 | -4.28 | -1.78 | -2.09 | 1.26 | -4.71 | -2.04 | -0.05 | -0.24 | -0.61 | -2.6 | -3.3 | -4.55 | -4.8 | -3.91 | -4.55 | -2.43 | 1.46
3 | CN(c1ccc(NC(=O)Nc2ccc(OC(F)(F)F)cc2)cc1)c1ccnc(Nc2cccc(S(N)(=O)=O)c2)n1 | 85.1 | 3.84 | 13.7 | 24.3 | 80.3 | 2.75 | 9.45 | 4.46 | 6.49 | -1.04 | -3.21 | 1.61 | -0.37 | 0.53 | -1.63 | 2.32 | 0.7 | -3.24 | 1.16 | -3.33
4 | Cc1ccc2c(-c3ccnc(Nc4cccc(C(F)(F)F)c4)n3)c(-c3ccccc3)nn2n1 | 46.8 | 5.35 | 7.59 | 8.79 | 38.2 | 3.51 | 7.31 | 5.68 | 6.69 | 0.2 | 13.3 | 9.96 | 8.06 | 1.38 | 1.7 | 5.11 | 5.68 | -4.38 | -7 | –
5 | COc1cc2ncnc(Nc3ccc4c(cnn4Cc4ccccc4)c3)c2cc1OC | 9.55 | 3.32 | 2.12 | 7.38 | 9.64 | 3.42 | 7.03 | 2.19 | 5.68 | -0.63 | -2.02 | 4.26 | 6.92 | 1.54 | 2.6 | 2.02 | 3.19 | 1.77 | 2.16 | –
6 | CN(C)C(=O)O[C@H]1CN[C@H](C#Cc2cc3ncnc(Nc4ccc(OCc5cccc(F)c5)c(Cl)c4)c3s2)C1 | 4.23 | 1.29 | 2.35 | 3.51 | 3.5 | 2.1 | 4.55 | 2.81 | 3 | -0.23 | -0.62 | 4.28 | 2.22 | 1.72 | -0.31 | 2.53 | 4.3 | 4.8 | 1.82 | 9.3
7 | Nc1nccc(C#Cc2cncnc2Nc2ccc(OCc3cccc(F)c3)c(Cl)c2)n1 | 5.46 | 2.67 | 4.4 | 6.95 | 6.41 | 6.4 | 10.4 | 6.63 | 7.32 | -1.78 | -8.32 | 6.18 | 3.97 | 1.6 | 2.31 | 0.29 | 3.37 | 3.29 | -3.56 | 5.51
8 | CN(C)c1cc2c(Nc3ccc4c(cnn4Cc4ccccc4)c3)ncnc2cn1 | 6.51 | 3.44 | 2.77 | 3.28 | 4.78 | 3.03 | 1.68 | 4.54 | 2.67 | -1.9 | -0.54 | 6.36 | 6.67 | 0.73 | 0.51 | 3.07 | 3.39 | -1.52 | -2.02 | 4.32
9 | NC(=O)c1sc(-n2cnc3ccccc32)cc1OCc1ccccc1Br | 11.3 | 3.81 | 4.35 | 5.6 | 9.1 | 1.82 | 7.07 | 4.03 | 5.83 | -1.18 | -2.12 | 6.29 | 10 | 1.42 | 2.45 | 4.83 | 5.89 | 2.59 | 5.06 | –
10 | NS(=O)(=O)c1ccc(N/N=C2\C(=O)Nc3ccc(Cl)cc32)cc1 | 75.5 | 5.27 | 5.11 | 18.5 | 65.7 | 21.2 | 67.5 | 16.8 | 56.9 | 1.38 | 13.4 | 3.14 | 5.51 | 0.72 | 1.37 | 3.71 | 5.15 | 4.18 | 3.28 | -3.69
11 | CN1CCN(C(=O)c2ccc(NC(=O)Nc3ccc(N(C)c4ccnc(Nc5ccc(CS(C)(=O)=O)cc5)n4)cc3)cc2)CC1 | 58.6 | 1.05 | 10.8 | 7.54 | 42.4 | 16.1 | 60.9 | 6.27 | 28.3 | 1.7 | 12.8 | -0.46 | 6.1 | 0.16 | 1.51 | 1.85 | 5.09 | 3.35 | 17.6 | –
12 | NS(=O)(=O)c1ccc(-c2cc3ccncc3cc2OCc2ccccc2)cc1 | 6.71 | 4.49 | 3.72 | 2.78 | 5.92 | 5.08 | 7.76 | 5.7 | 5.97 | 0.92 | 0.38 | 5.31 | 6.13 | 1.08 | 0.46 | 3.48 | 4.21 | 1.12 | -3.7 | –
13 | Cc1ccc(NC(=O)CC2CC2)cc1-c1ccc(C(=O)NCC2CC2)cc1 | 9.33 | 3.69 | 2.73 | 2.74 | 5.47 | 5.3 | 8.01 | 4.49 | 5.72 | 0.36 | 0.9 | 5.24 | 4.74 | 1.76 | 1.56 | 3.33 | 4.25 | 6.64 | 5.74 | –
